The test can be described thus: NCI Yeast Anticancer Drug Screen. Data for the mec2-1 strain (AID 157). Particulars: S. cerevisiae mec2-1 strain, stronger effect = higher value. As to the method:
Growth inhibition of yeast strains with defined genetic alterations is measured as a screen for potential anti-cancer activity. Selected strains with alterations in DNA damage repair or cell cycle control were exposed to compounds and growth inhibition was measured relative to vehicle treated controls. The strain used in this assay is mec2-1

Setting [1] is: at 5.0 µM (retest, dose inferred, filed as 0.5).
Where [2] appears, read: at 50.0 µM (retest, dose inferred, filed as 5.0).

Our source for the growth inhibition values is PubChem BioAssay (NCI).

“And” between values parts separate entries of the source, which are not always exact repeats. Equal entries are not always repeated. About 79,000 compounds went through this panel and 15% of them were active in at least one assay; those are over-represented in the sample as a whole. Values without a mark were called inactive. The source made the active and inactive calls. No stated cut-off is given here; in the data, active means growth inhibition above about 70%; inactive means the rest.

Take `O=[N+]([O-])c1ccc([I+]c2ccccc2)cc1`: the growth inhibition under setting [1] was 40%, the growth inhibition under setting [2] was 95% (active) and the growth inhibition (at 50.0 µM) was 86% (active).

For the molecule `Cc1cc(O)c2c(c1)C(=O)C(c1c(C)cc3c(c1O)C(=O)C1OC1C3=O)=CC2=O` (stereo not given), the growth inhibition reads like this: under setting [1], 99% (active); under setting [2], 96% (active); (at 50.0 µM) 76.2% (active).

Consider `c1ccc(-c2nc(N=C3N=c4ccccc4=N3)[nH]c2-c2ccccn2)nc1`, for which the growth inhibition reads like this: under setting [1], 54%; under setting [2], 97% (active); (at 50.0 µM) 77.8% (active).

As to `COc1ccc2nc3c4c(nccc4c2c1)-c1ncccc1C3=O`, the growth inhibition was 31% under setting [1], 98% (active) under setting [2] and 87.5% (active) (at 50.0 µM).

`O=C(NNc1ccccc1)OCc1ccccc1`: the growth inhibition was 43% under setting [1], 86% (active) under setting [2] and 20.5% (at 50.0 µM).

Take `c1csc(-c2[nH]nc3c2CCc2ccccc2-3)c1`: the growth inhibition by setting is: under setting [1], -13%; under setting [2], 97% (active); (at 50.0 µM) 96.6% (active).

In the case of `CC(C)(C)S(=O)(=O)O.[Ag]`, the growth inhibition was 100% (active) under setting [1] and 99% (active) under setting [2].

For `CCC[CH2][Sn]1([CH2]CCC)[O]C2C(CO)OC(n3ccc(N)nc3=O)C2[O]1` (stereo not given), the growth inhibition under setting [1] is 48%, the growth inhibition under setting [2] was 98% (active) and the growth inhibition (at 50.0 µM) was 89.7% (active).

With `Clc1ccccc1C(c1ccccc1)(c1ccccc1)n1ccnc1`, the growth inhibition is, setting by setting: under setting [1], 20%; under setting [2], 99% (active); (at 50.0 µM) 99.8% (active).

As to `COc1cc(/C=C/C(=O)CC(=O)/C=C/c2ccc(O)c(OC)c2)ccc1O`, the growth inhibition is, setting by setting: under setting [1], 74% (active); under setting [2], 93% (active); (at 50.0 µM) 87.1% (active).

On to `CCCCCCC1N=C(N)N=C(N)N1c1cccc(Cl)c1` (stereo not given), for which the growth inhibition by setting is: under setting [1], 10%; under setting [2], 56%; (at 50.0 µM) 48.8%.

As to `C=[CH][Sn]([CH]=C)([O]c1cccc2cccnc12)[O]c1cccc2cccnc12`, the growth inhibition is, setting by setting: under setting [1], 25%; under setting [2], 34%; (at 50.0 µM) 92.7% (active).

Take `O=C(O)C1CCCCC1`: the growth inhibition (at 50.0 µM) was -22.6% and -8.45%.

`OCCN1CCNCC1`: for the setting “at 50.0 µM”, the growth inhibition was -0.5% and -14.3%.

For `O=C(O)C(Cc1ccccc1)Cc1ccccc1`, the growth inhibition (at 50.0 µM) was 4.6% and 3.1%.

In the case of `CC(O)C(O)C(O)C(O)CO` (stereo not given), the growth inhibition (at 50.0 µM) is -8.65% and -14.4%.

Regarding `N=C(N)/C=C\C(=O)O`, the growth inhibition (at 50.0 µM) is -9.35% and -13.2%.
